From PubChem BioAssay AID2066 (NMMLSC, 2009)
In all, about 320,000 compounds went through this assay and about 50 (0.02%) were called active.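 Rule for the calls: active = GFP response relative to DMSO above a set limit, near screen average plus 3 SD (cut at about 150% in these data); inconclusive = fewer than 70 cells counted for the yeast strain; inactive = the rest.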 What follows is part of a selection rich in actives, with near analogues and random picks from the rest.

Experiment: modulators of AGP1-GFP expression in yeast TOR pathway, primary screen, cell-based, multiplex flow cytometry, S. cerevisiae, MLPCN library (AID 2066);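 note: median GFP channel fluorescence of the gated AGP1 strain per well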
Settings: 3 h, at 10 µM, stronger effect = higher value, GFP as percent of DMSO wells
With `CC(C)C[C@H](NC(=O)NCCc1ccc(Cl)cc1)C(=O)O` the GFP response vs DMSO was 99.6% (inactive). For `Cn1nccc1C(=O)NC1CCCc2c1cnn2-c1ccc(F)cc1F` (stereo not drawn), the GFP response vs DMSO was 95.7% (inactive). With `O=C1c2ccccc2C(=O)N1CC1c2ccccc2CCN1S(=O)(=O)c1ccccc1` (stereo not drawn) the GFP response vs DMSO was 96.4% (inactive). With `Cc1ccc2c(=O)cc(C(=O)NCCc3ccc(S(N)(=O)=O)cc3)oc2c1C` the GFP response vs DMSO was 93.5% (inactive). For `CC(Sc1nnc(Cc2ccc([N+](=O)[O-])cc2)o1)C(N)=O` (stereo not drawn), the GFP response vs DMSO was 97.7% (inactive). With `CS(=O)(=O)Nc1ccccc1C(=O)OCC(=O)NC1CC1` the GFP response vs DMSO was 106% (inactive). For `CC1=CC=CN2C1=NC(=O)CC2(C)C(=O)N(CC(=O)NC1CCCC1)c1ccccc1C` (stereo not drawn), the GFP response vs DMSO was 99.9% (inactive). With `CCOc1ccc2oc(C(=O)N(CC)CC(=O)Nc3ccc(NC(C)=O)cc3)c(C)c2c1` the GFP response vs DMSO was 103% (inactive). For `Cn1nnnc1SCC(=O)Nc1ccccc1C(=O)NC1CC1`, the GFP response vs DMSO was 102% (inactive). With `NC(=O)C1CC=CCC1C(=O)OCC(Cl)=C(Cl)Cl` (stereo not drawn) the GFP response vs DMSO was 105% (inactive). In the case of `Cc1ccc(C)c(NC(=O)CCC(=O)N/N=C2/CC(=O)CC(C)(C)C2)c1`, the GFP response vs DMSO was 96.2% (inactive). In the case of `Cc1cccc(Nc2nc3c(S(=O)(=O)c4ccccc4)nnn3c3ccccc23)c1C`, the GFP response vs DMSO was 224% [may fluoresce green] (active). With `COCCn1c(SCC(=O)Nc2ccccc2F)nc2c(c1=O)SCC2` the GFP response vs DMSO was 96.5% (inactive). In the case of `COC(=O)c1cc(NC(=O)c2cc(C(C)(C)C)nn2Cc2cccc(C)c2)ccc1N1CCOCC1`, the GFP response vs DMSO was 97% (inactive). With `O=C(Nc1c2c(nn1-c1cccc(Cl)c1)CS(=O)(=O)C2)c1cccs1` the GFP response vs DMSO was 90.9% (inactive). With `Cc1cccc(C)c1NC(=O)C1(N(C(=O)c2ccccn2)c2ccc(O)cc2)CCCCC1` the GFP response vs DMSO was 97.2% (inactive). With `CC(C)Cc1nnc(NC(=O)CCNC(=O)c2ccccc2Cl)s1` the GFP response vs DMSO was 105% (inactive). In the case of `COc1ccc(NC2=CC(=S)NC(C)(C)C2)cc1`, the GFP response vs DMSO was 99.9% (inactive). For `CCOc1ccc(C2NC(=S)NC3=C2CCc2ccccc23)cc1` (stereo not drawn), the GFP response vs DMSO was 103% (inactive). For `Cc1ccc(S(=O)(=O)NCC(=O)N(CC(=O)NCC2CCCO2)c2cccc(F)c2)cc1` (stereo not drawn), the GFP response vs DMSO was 114% (inactive). In the case of `CCn1cc(C(=O)N2CC(C)CC(C)C2)c(=O)c2cc(S(=O)(=O)N3CCCC3)ccc21` (stereo not drawn), the GFP response vs DMSO was 93.8% (inactive). For `N#Cc1ccccc1NC(=O)COc1c(Br)cc(Br)c2cccnc12`, the GFP response vs DMSO was 96.8% (inactive). With `Cc1cc(C)cc(OCC(=O)OCC(=O)NC2CCCC2)c1` the GFP response vs DMSO was 87.5% (inactive). With `O=C(Nc1ccc(F)cc1)C1CCCN(S(=O)(=O)c2ccc(-n3cnnn3)cc2)C1` (stereo not drawn) the GFP response vs DMSO was 102% (inactive). For `O=C(OCC(=O)N1CCCCCC1)c1cnc(Cl)c(Cl)c1`, the GFP response vs DMSO was 97.1% (inactive). In the case of `O=C(CCCOc1ccccc1)NNC(=O)c1ccc(Cl)cc1`, the GFP response vs DMSO was 109% (inactive). In the case of `O=c1cc(Cl)c2ccccc2n1-c1ccccc1`, the GFP response vs DMSO was 103% (inactive). For `CCOC(=O)c1ccccc1NC(=O)c1c(N)n(C)c(=O)[nH]c1=O`, the GFP response vs DMSO was 87.3% (inactive). In the case of `O=C(c1cccc(F)c1)N1CCN(c2ccc([N+](=O)[O-])c3cccnc23)CC1`, the GFP response vs DMSO was 90.5% (inactive). For `O=C(Nc1cc(S(=O)(=O)N2CCOCC2)ccc1N1CCOCC1)c1c(F)cccc1Cl`, the GFP response vs DMSO was 103% (inactive). For `Cn1nnnc1SCC(=O)Nc1cccc(S(=O)(=O)N2CCCCC2)c1`, the GFP response vs DMSO was 77.3% (inactive). In the case of `CCc1ccc(-c2cc3c(=O)n(CC(=O)NCCCN4CCN(Cc5ccccc5)CC4)nc(C)n3n2)cc1`, the GFP response vs DMSO was 102% (inactive). For `CCN(CC)CCNS(=O)(=O)c1ccc(/C=C/C(=O)O)cc1`, the GFP response vs DMSO was 98.4% (inactive). With `COC(=O)c1sccc1-n1cccc1C(=O)C(=O)N1CCCCC1` the GFP response vs DMSO was 92.6% (inactive). With `CCOC(=O)C(C)n1cnc2scc(-c3ccc(C)c(C)c3)c2c1=O` (stereo not drawn) the GFP response vs DMSO was 93.8% (inactive). With `COc1cc(NC(=O)CCNC(=O)Cn2ccc3ccccc3c2=O)cc(OC)c1OC` the GFP response vs DMSO was 104% (inactive). In the case of `Cc1ccc(C(c2nnnn2CS(=O)(=O)c2ccc(C)cc2)N2CCC(C)CC2)cc1` (stereo not drawn), the GFP response vs DMSO was 91.3% (inactive). For `CN(C)N(C)C(=O)C(O)(c1ccccc1)c1ccccc1`, the GFP response vs DMSO was 109% (inactive). For `Cc1cc(C)c(NC(=S)N2CCCC2C(=O)O)c(C)c1` (stereo not drawn), the GFP response vs DMSO was 102% (inactive). In the case of `Cc1ccc2cc(C)c(N3CCC(C)CC3)nc2c1`, the GFP response vs DMSO was 108% (inactive). In the case of `C=CCNC(=S)/N=c1/ccccn1Cc1ccccc1`, the GFP response vs DMSO was 108% (inactive). In the case of `CCCCn1nc(C(=O)N2CCc3ccccc32)c2ccccc2c1=O`, the GFP response vs DMSO was 98.5% (inactive). In the case of `CC(C)N1C(=O)N(c2ccccc2)C(C)(O)CC1(C)C` (stereo not drawn), the GFP response vs DMSO was 99.2% (inactive). For `Cc1oc(C(N)=O)cc1COc1ccc(C(N)=O)cc1`, the GFP response vs DMSO was 101% (inactive). In the case of `O=C(CCc1[nH]c2ccccc2c1Sc1ccccc1)N(CCO)CCO`, the GFP response vs DMSO was 99.2% (inactive). For `CC(c1ccccn1)N(C)C(=O)c1ccc2nc(Cc3cccc(Cl)c3)oc2c1` (stereo not drawn), the GFP response vs DMSO was 103% (inactive). In the case of `O=C(COC(=O)c1cc(S(=O)(=O)N2CCOCC2)ccc1F)NC1CC1`, the GFP response vs DMSO was 91.4% (inactive). For `Cc1ccccc1NC(=O)C(C)c1ccc(-c2ccccc2)c(F)c1` (stereo not drawn), the GFP response vs DMSO was 97.8% (inactive). With `COc1cc(C)ccc1OCC(=O)OCC(=O)c1ccc[nH]1` the GFP response vs DMSO was 100% (inactive). In the case of `Cc1ccc(S(=O)(=O)NC2CCCCCC2)cc1`, the GFP response vs DMSO was 103% (inactive). In the case of `COc1ccc(/C(C)=N/N2CCOCC2)c(O)c1`, the GFP response vs DMSO was 104% (inactive). With `O=C(CN1CCN(S(=O)(=O)c2cc(Cl)ccc2Cl)CC1)c1ccc(O)c(O)c1` the GFP response vs DMSO was 94.9% (inactive). For `CCOc1ccc(S(=O)(=O)N2CCC(C(=O)NCC(=O)Nc3cccc(Cl)c3C)CC2)cc1`, the GFP response vs DMSO was 93.8% (inactive). With `Cc1ccc(NC(=O)Cn2cccc2C2=NC(c3ccccc3)CO2)c(C)c1` (stereo not drawn) the GFP response vs DMSO was 103% (inactive). For `CC(=O)Nc1ccc(Nc2nc3c(S(=O)(=O)c4ccc(C)c(C)c4)nnn3c3ccccc23)cc1`, the GFP response vs DMSO was 100% (inactive). With `C/C=C/c1ccc(OCC(=O)NNC(=O)CN(C)S(=O)(=O)c2ccc(C)cc2)c(OC)c1` the GFP response vs DMSO was 91.6% (inactive). For `CN(C)S(=O)(=O)c1cc(C(=O)Nc2ccn(C)n2)c(Cl)cc1Cl`, the GFP response vs DMSO was 1300% [may fluoresce green] (active). With `CCOc1ncccc1C(=O)OCC(=O)Nc1cccc(S(=O)(=O)N2CCCCCC2)c1` the GFP response vs DMSO was 100% (inactive).
